Results as given in PubChem BioAssay (Tox21).
A number with no mark means an inactive call. A call without a number means that no potency is given here. Active and inactive are the calls of the source. Unless noted, calls follow the shape of the dose curve; as a rule, active = well fitted curve in the direction sought with a large enough effect in the repeat runs; inconclusive = weak or mixed curves; inactive = no such curve, though single readings can be large; an effect the other way counts as inactive or inconclusive.

Key:
[1] = qHTS assay for small molecules that induce genotoxicity in human embryonic kidney cells expressing luciferase-tagged ATAD5 (AID 651632); also: nearly all actives have a fitted effect of over 15% in size
Summary of the method: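 DMSO vehicle served as the control. HEK293T reporter cells, 16 hr at 37C, then 30 min Amplite at room temperature; ATAD5 induction is measured as luciferase activity.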

[2] = qHTS assay for small molecule agonists of the p53 signaling pathway - cell viability (AID 651633; calls by dose curve; also: nearly all actives have a fitted effect of over 30% in size; also: potency is read from the fitted curve at half-maximal effect)
Summary of the method: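 p53RE-bla cells were treated with compound for 16 hours at 37 C. Cytotoxicity was then measured as CellTiter-Glo luminescence after 30 min at room temperature.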

[3] = qHTS assay for small molecules that induce genotoxicity in human embryonic kidney cells expressing luciferase-tagged ATAD5 - cell viability (AID 651634; calls by dose curve; also: nearly all actives have a fitted effect of over 25% in size; also: potency is read from the fitted curve at half-maximal effect)
Summary of the method: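 Here HEK293T cells with the ATAD5 luciferase reporter are incubated with test compounds for 15.5 hr, and cytotoxicity is then gauged by measuring protease activity in live cells using fluorescence.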

[4] = qHTS assay for small molecule disruptors of the mitochondrial membrane potential - cell viability (AID 720634; calls by dose curve;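 also: human HepG2 liver cancer cells; series mostly up to about 83 µM; nearly all actives have a fitted effect of over 20% in size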)
Summary of the method: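 Viability of HepG2 cells is scored from ATP content by luminescence; cells are exposed to compound for 1 hr at 37 C and 5% CO2, then dosed with m-MPI dye before the CellTiter-Glo reagent.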

[5] = qHTS assay for small molecule disruptors of the mitochondrial membrane potential (AID 720635); also: potency is read from the fitted curve at half-maximal effect
Summary of the method: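 HepG2 cells exposed to compound 1 hr at 37C, then Mito-MPS dye 30 min. Ratio read of aggregate (540/590 nm) versus monomer (490/535 nm) fluorescence.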

[6] = qHTS assay to test for compound auto fluorescence at 590 nm (red) in HepG2 cells (AID 720674)
Summary of the method: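 Fluorescence at 590 nm emission following 540 nm excitation was recorded from HepG2 wells one hour after compound transfer, with DMSO-only wells as vehicle and Rose Bengal sodium equivalency as the scale.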

[7] = qHTS assay to test for compound auto fluorescence at 590 nm (red) in HEK293 cells (AID 720679)
Summary of the method: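 Plates of HEK293 cells (10% dialyzed FBS) are treated with 23 nL compound or DMSO vehicle after a 4-5 hr attachment period, incubated overnight at 37C, and read for red fluorescence at 540/590nm.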

[8] = qHTS assay to test for compound auto fluorescence at 535 nm (green) in HEK293 cells (AID 720680)
[9] = qHTS assay to test for compound auto fluorescence at 460 nm (blue) in HEK293 cell free culture (AID 720681)
Summary of the method: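 Compounds were added to cell-free DMEM with 10% FBS and fluorescence read directly. The blue channel used 405 nm excitation and 460 nm emission, with triamterene as the reference fluorophore.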

[10] = qHTS assay to test for compound auto fluorescence at 535 nm (green) in HEK293 cell free culture (AID 720682)
Summary of the method: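 Measurement is a direct plate read of green fluorescence (485 nm in, 535 nm out) after compound addition to serum-supplemented DMEM lacking cells, with fluorescein used to express intensities.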

[11] = qHTS assay to test for compound auto fluorescence at 590 nm (red) in HEK293 cell free culture (AID 720683)
Summary of the method: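 Cell-free wells of DMEM with 10% FBS received compound, and intrinsic fluorescence was read at excitation/emission 540/590 nm. Values expressed as equivalence to Rose Bengal sodium.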

[12] = qHTS assay to test for compound auto fluorescence at 590 nm (red) in HepG2 cell free culture (AID 720684)
Summary of the method: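 Auto fluorescence equivalency versus Rose Bengal sodium, red channel Ex/Em 540/590 nm; compounds in cell-free MEM/10% FBS; DMSO vehicle control.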

[13] = qHTS assay to test for compound auto fluorescence at 460 nm (blue) in HepG2 cell free culture (AID 720685)
Summary of the method: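 Cell-free plates of MEM plus 10% FBS received 23 nL compound or DMSO vehicle; blue-channel (405/460 nm) intensity scored against triamterene as reference fluorophore.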

[14] = qHTS assay to test for compound auto fluorescence at 535 nm (green) in HepG2 cell free culture (AID 720686)
[15] = qHTS assay to test for compound auto fluorescence at 460 nm (blue) in HepG2 cells (AID 720687)
Summary of the method: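 HepG2 cells in MEM with 10% FBS, attached overnight at 37 C, were exposed to compound or DMSO for 1 hr at 37 C, 5% CO2. Blue fluorescence was read at 405/460 nm, with triamterene as reference fluorophore.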

[16] = target: Glucocorticoid receptor (Homo sapiens) (UniProt P04150); test: qHTS assay to identify small molecule antagonists of the glucocorticoid receptor (GR) signaling pathway (AID 720692; active = well fitted inhibition curve with a large enough effect in the signal ratio in the repeat runs, not every such curve was filed as active; inconclusive = weak or mixed curves, or effect the other way; inactive = no such curve, though single readings can be large or run the other way; the % refers to the signal ratio; also: potency is read from the fitted curve at half-maximal effect)
Summary of the method: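 In a 1536-well cell format, compounds were added 4 h after seeding GR-bla HeLa cells, together with dexamethasone at 5 nM final; reporter activity was measured by FRET-substrate fluorescence following 18 h at 37 C.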

[17] = qHTS assay for small molecule agonists of the p53 signaling pathway (AID 651631; calls by dose curve; also: nearly all actives have a fitted effect of over 15% in size)
Summary of the method: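 Quantitative high-throughput format: 4,000 p53RE-bla HCT-116 cells/well, 5 h pre-incubation, 16 h compound exposure at 37 °C, 2 h room-temperature substrate step, fluorescence intensity measured.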

[18] = qHTS assay to test for compound auto fluorescence at 535 nm (green) in HepG2 cells (AID 720675)
[19] = qHTS assay to test for compound auto fluorescence at 460 nm (blue) in HEK293 cells (AID 720678)
Summary of the method: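 After cell attachment (4-5 hr, 37C), compounds were pinned onto HEK293 monolayers in 10% dialyzed FBS medium. The blue channel (405/460 nm) was read following overnight culture. Equivalency was calculated against triamterene.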

[20] = target: Glucocorticoid receptor (Homo sapiens) (UniProt P04150); test: qHTS assay to identify small molecule agonists of the glucocorticoid receptor (GR) signaling pathway (AID 720691; active = well fitted activation curve with a large enough effect in the signal ratio in the repeat runs, not every such curve was filed as active; inconclusive = weak or mixed curves, or effect the other way; inactive = no such curve, though single readings can be large or run the other way; the % refers to the signal ratio; also: potency is read from the fitted curve at half-maximal effect)
Summary of the method: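 Compounds in DMSO, alongside positive controls, were added to GR-bla HeLa reporter cells and incubated 18 h at 37 C; GRE-driven beta-lactamase was detected by fluorescence after 2 h with FRET substrate at room temperature.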

Sequence of Glucocorticoid receptor (Homo sapiens) (P04150 whole entry, looked up): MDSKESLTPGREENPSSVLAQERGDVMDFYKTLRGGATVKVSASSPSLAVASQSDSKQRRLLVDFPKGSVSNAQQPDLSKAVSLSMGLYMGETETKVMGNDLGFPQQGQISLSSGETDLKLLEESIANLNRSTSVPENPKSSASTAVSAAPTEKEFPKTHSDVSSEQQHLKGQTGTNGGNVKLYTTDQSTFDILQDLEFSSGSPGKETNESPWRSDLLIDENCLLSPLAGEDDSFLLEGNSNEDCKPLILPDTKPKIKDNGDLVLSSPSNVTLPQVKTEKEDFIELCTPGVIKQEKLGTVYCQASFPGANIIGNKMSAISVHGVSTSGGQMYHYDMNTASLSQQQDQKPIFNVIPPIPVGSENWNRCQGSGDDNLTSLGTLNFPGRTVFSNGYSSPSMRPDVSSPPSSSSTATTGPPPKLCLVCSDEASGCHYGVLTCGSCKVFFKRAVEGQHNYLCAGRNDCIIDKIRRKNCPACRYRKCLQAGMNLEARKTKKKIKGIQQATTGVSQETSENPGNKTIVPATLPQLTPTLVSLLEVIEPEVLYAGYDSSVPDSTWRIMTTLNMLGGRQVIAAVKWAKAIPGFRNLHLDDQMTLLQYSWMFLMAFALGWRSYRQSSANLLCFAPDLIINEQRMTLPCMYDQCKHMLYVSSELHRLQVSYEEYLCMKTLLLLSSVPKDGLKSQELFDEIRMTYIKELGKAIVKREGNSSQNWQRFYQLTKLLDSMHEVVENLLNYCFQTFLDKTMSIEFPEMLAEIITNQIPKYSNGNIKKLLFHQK

Compound | Potency [1] | Potency [2] | Potency [3] | Potency [4] | Potency [5] | outcome [6] | outcome [7] | outcome [8] | Potency [9] | outcome [10] | outcome [11] | outcome [12] | Potency [13] | outcome [14] | Potency [15] | Potency [16] | Potency [17] | outcome [18] | Potency [19] | Potency [20]
NC(=O)Nc1ccc(Cl)c(Cl)c1 | inactive | inactive | inactive | inactive | 48.4 µM (active) | inactive | inactive | inactive | inactive | inactive | inactive | inactive | inactive | inactive | inactive | 48.9 µM (active) | – | – | – | –
O=C(C(=O)c1ccccc1)c1ccccc1 | – | inactive | inactive | – | – | inactive | inactive | inactive | inactive | inactive | inactive | inactive | inactive | inactive | inactive | inactive | inactive | inactive | inactive | inactive
CCCCC(=O)O[C@]1(C(=O)CO)CC[C@H]2[C@@H]3CCC4=CC(=O)CC[C@]4(C)[C@H]3[C@@H](O)C[C@@]21C | inactive | – | inactive | inactive | inactive | inactive | inactive | – | inactive | inactive | inactive | inactive | inactive | inactive | inactive | – | inactive | – | inactive | 0.0425 µM [inconclusive] (active)
C[C@]12CCC(=O)C=C1C=C[C@@H]1[C@@H]2CC[C@@]2(C)[C@H]1CC[C@@]21CCC(=O)O1 | inactive | – | inactive | inactive | inactive | inactive | – | inactive | inactive | inactive | inactive | inactive | inactive | inactive | inactive | 10.7 µM (active) | inactive | inactive | inactive | inactive
CC(C)(C)CC(C)(C)c1ccc(OCCO)cc1 | inactive | – | – | inactive | 60.8 µM (active) | inactive | inactive | inactive | inactive | inactive | inactive | inactive | inactive | inactive | inactive | – | inactive | – | inactive | inactive
C[C@@H]1C[C@H]2[C@@H]3CCC4=CC(=O)C=C[C@]4(C)[C@@]3(F)[C@@H](O)C[C@]2(C)[C@@]1(O)C(=O)CO | inactive | inactive | inactive | – | – | inactive | inactive | inactive | inactive | inactive | inactive | inactive | inactive | inactive | inactive | – | – | – | – | –
CCCC(=O)O[C@]1(C(=O)COC(=O)CC)CC[C@H]2[C@@H]3CCC4=CC(=O)CC[C@]4(C)[C@H]3[C@@H](O)C[C@@]21C | inactive | inactive | – | inactive | inactive | inactive | inactive | inactive | inactive | inactive | inactive | inactive | inactive | inactive | inactive | – | – | inactive | inactive | 0.301 µM (active)
COC(OC)(C(=O)c1ccccc1)c1ccccc1 | inactive | inactive | inactive | inactive | – | inactive | inactive | inactive | inactive | inactive | inactive | inactive | – | inactive | inactive | inactive | – | – | – | inactive
OCC1CC=CCC1 (configuration not stated) | inactive | inactive | – | inactive | inactive | inactive | inactive | – | inactive | inactive | inactive | inactive | inactive | inactive | inactive | – | – | inactive | inactive | inactive
OC/C(Br)=C(\Br)CO | inactive | inactive | inactive | inactive | – | inactive | inactive | inactive | inactive | inactive | inactive | inactive | inactive | inactive | – | inactive | – | – | inactive | inactive
CCOC(=O)OCC | inactive | inactive | inactive | – | – | inactive | – | – | inactive | inactive | inactive | inactive | inactive | inactive | – | inactive | – | inactive | – | inactive
CC1CN(c2cc3c(cc2F)c(=O)c(C(=O)O)cn3-c2ccc(F)cc2F)CCN1 (configuration not stated) | inactive | inactive | inactive | – | inactive | inactive | inactive | inactive | inactive | inactive | inactive | inactive | inactive | inactive | inactive | inactive | – | – | inactive | inactive
CCNC(=O)N1CCN(CCCC(c2ccc(F)cc2)c2ccc(F)cc2)CC1 | inactive | inactive | – | inactive | – | inactive | – | inactive | inactive | inactive | inactive | inactive | – | inactive | – | – | – | inactive | inactive | inactive
COc1cc2c(cc1OC)-c1cc(=Nc3c(C)cc(C)cc3C)n(C)c(=O)n1CC2 | inactive | 29.8 µM (active) | 29.8 µM (active) | – | – | – | inactive | inactive | inactive | inactive | inactive | inactive | inactive | inactive | – | – | – | – | inactive | –
C1COCO1 | inactive | inactive | – | inactive | – | inactive | inactive | inactive | inactive | inactive | inactive | inactive | inactive | inactive | inactive | inactive | – | inactive | – | inactive
O=C(c1ccc(O)cc1)c1ccc(Cl)cc1 | inactive | inactive | inactive | – | 15.7 µM (active) | inactive | inactive | – | inactive | inactive | inactive | inactive | inactive | inactive | inactive | – | – | inactive | inactive | inactive
